Test results as given in PubChem BioAssay (Tox21).
Calls of active or inactive are those of the source. Calls follow the shape of the full dose curve.

What follows are molecules tested against Muscarinic acetylcholine receptor M1 (Homo sapiens) (UniProt P11229) (assay: Cholinergic receptor muscarinic 1 (CHRM1) small molecule agonists, cell-based qHTS assay (AID 1963589; also: nearly all actives have a fitted effect of over 35% in size)). Conditions: CHRM1-CHO cells, agonist mode, calcium flux fluorescence; series mostly up to 76.8 µM; activation: at the top concentration.
Chain of Muscarinic acetylcholine receptor M1 (Homo sapiens) (P11229 whole entry, looked up): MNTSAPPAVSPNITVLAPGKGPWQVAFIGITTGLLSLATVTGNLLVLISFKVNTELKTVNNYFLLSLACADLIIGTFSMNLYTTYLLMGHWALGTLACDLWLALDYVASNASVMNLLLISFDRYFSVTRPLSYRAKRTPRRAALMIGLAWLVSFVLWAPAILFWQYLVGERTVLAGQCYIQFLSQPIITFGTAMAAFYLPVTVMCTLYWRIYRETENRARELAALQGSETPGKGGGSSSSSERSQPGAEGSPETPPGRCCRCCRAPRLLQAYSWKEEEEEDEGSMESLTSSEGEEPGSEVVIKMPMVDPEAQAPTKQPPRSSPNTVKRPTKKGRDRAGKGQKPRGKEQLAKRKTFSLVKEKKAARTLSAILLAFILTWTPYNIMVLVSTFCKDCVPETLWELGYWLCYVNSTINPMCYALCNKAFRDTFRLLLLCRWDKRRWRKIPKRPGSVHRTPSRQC
Source text: National Center for Advancing Translational Sciences [NCATS]
Division of Preclinical Innovation [DPI]
U.S. Environmental Protection Agency [EPA]
National Institutes of Environmental Health Sciences [NIEHS]
National Toxicology Program [NTP]
U.S. Food and Drug Administration [FDA]
The CHRM1 is a muscarinic receptor. This receptor plays a crucial role in learning and memory processes and has long been identified as a promising therapeutic target for the improvement of cognitive decline in Alzheimer's disease (AD). The CHRM1-CHO cell line stably expressing human muscarinic acetylcholine receptor M1 (CHRM1) can be used for screening agonists and antagonists of interactions between CHRM1 and its ligands. The CHRM1-CHO Calcium Flux Assay is a homogeneous fluorescence-based assay for detecting the intracellular calcium level using FDSS kinetic plate reader system.
CHRM1-CHO cells were dispensed at 1000 cells/3uL/well in 1536-well black-clear bottom plates using a Multidrop Dispenser. After the assay plates were incubated at a 37 C/5% CO2 incubator for 18 h, 3 uL of Dye Loading Buffer was transferred to the assay plate by a Flying Reagent Dispenser. The assay plates were incubated at 37 C for 1h. For agonist mode, 23 nL of compounds dissolved in DMSO, positive controls or DMSO only was transferred to the assay plate by a pin tool. […] Each test compound was measured at 15 concentrations in three independent runs.
% is scaled to controls: 0 for no effect and ±100 for the full control effect.

| Structure (SMILES) | activation |
| --- | --- |
| COc1ccc(-c2cc(C(F)F)nn2-c2ccc(S(N)(=O)=O)cc2)cc1F | 10.4% [at 35.3 µM] (inactive) |
| CC(C)(C)C(=O)CC(=O)C(C)(C)C | -0.0965% (inactive) |
| CC(=O)c1cnccn1 | 0.458% (inactive) |
| O=c1cc[nH]cc1 | -0.154% (inactive) |
| CC/C=C\CCOC(=O)c1ccccc1 | 3.03% (inactive) |
| CC(CC(=O)O)CC(C)(C)C (stereo not given) | -0.0481% (inactive) |
| CN(C)c1ccc(CCO)cc1 | 1.23% (inactive) |
| O=C(CCOCCOCCOCCOCCC(=O)Nc1c(I)cc(I)c(C(=O)O)c1I)Nc1c(I)cc(I)c(C(=O)O)c1I | 0.425% [at 35.3 µM] (inactive) |
| CCn1nc(Cc2ccccc2)cc1C1CCN(C[C@H]2C[C@H](N(C)[C@@H](C(=O)O)C(C)C)C[C@@H]2c2cccc(F)c2)CC1 | -0.803% (inactive) |
| CCN(CC)CCc1nc(-c2ccccc2)no1 | -0.58% [at 35.3 µM] (inactive) |
| COC(=O)C(C)(C)C | -0.0634% (inactive) |
| C[C@H](CN1CCCC1)C(=O)c1ccc(C(F)(F)F)cc1 | 1.38% [at 35.3 µM] (inactive) |
| CC1CCC(C(C)CS)CC1S (stereo not given) | -0.186% (inactive) |
| CCOC(=O)c1ccc(I)cc1 | -0.954% (inactive) |
| [Cu+] | 1.52% (inactive) |
| OCCN(CCO)c1ccccc1 | 0.0528% (inactive) |
| CC[N+](CC)(CCNC(=O)C(=O)NCC[N+](CC)(CC)Cc1ccccc1Cl)Cc1ccccc1Cl | -0.766% [at 35.3 µM] (inactive) |
| CC(=O)Nc1ccc(S(N)(=O)=O)cc1 | -0.288% (inactive) |
| CCCC(C(=O)OCCN(CC)CC)(c1ccccc1)c1ccccc1 | -0.271% [at 35.3 µM] (inactive) |
| CC(=O)CCc1ccc(O)cc1 | -0.359% (inactive) |

| Structure (SMILES) | activation |
| --- | --- |
| CCc1nnc(NS(=O)(=O)c2ccc(N)cc2)s1 | -0.109% [at 35.3 µM] (inactive) |
| CCCCCC(=O)OCCc1ccccc1 | -0.652% (inactive) |
| CC(C)=CCOC(=O)c1ccccc1 | -0.0168% (inactive) |
| CC(CN(C)C)C(C)(O)Cc1ccc(Cl)cc1 (stereo not given) | -0.27% [at 35.3 µM] (inactive) |
| Cn1c(=O)cc(Oc2ccc(F)cc2F)c2cnc(NCC(C)(C)O)nc21 | -0.499% (inactive) |
| C=CCc1ccccc1OCC(O)CNC(C)C (stereo not given) | -0.901% [at 35.3 µM] (inactive) |
| COc1ccc(OC)c(N=Nc2c(O)ccc3ccccc23)c1 | 0.843% (inactive) |
| CC1CCc2cc(F)cc3c(=O)c(C(=O)O)cn1c23 (stereo not given) | -0.437% [at 35.3 µM] (inactive) |
| Cc1c(N)cccc1[N+](=O)[O-] | 0.731% (inactive) |
| O=C(O)CCN(C1(C(=O)NO)CCCC1)S(=O)(=O)c1ccc(Oc2ccc(F)cc2)cc1 | -0.791% (inactive) |
| C=CC(=O)OCCOCCOCC | 3.62% (inactive) |
| COc1cc(S(=O)(=O)O)c(C)cc1N=Nc1c(O)ccc2cc(S(=O)(=O)O)ccc12 | 2.26% (inactive) |
| N=C1C=CC(=C(c2ccc(N)cc2)c2ccc(N)cc2)C=C1 | 2.06% (inactive) |
| Cc1c(NC(C)C)c(=O)n(-c2ccccc2)n1C | -0.815% [at 35.3 µM] (inactive) |
| Cc1ccc2ccccc2n1 | -0.45% (inactive) |
| CC(C)(C)CC(=O)OCC(=O)[C@@]1(O)CC[C@H]2[C@@H]3CCC4=CC(=O)C=C[C@]4(C)[C@H]3[C@@H](O)C[C@@]21C | 3.66% [at 35.3 µM] (inactive) |
| CC1(c2ccccc2)OC(C(=O)O)=CC1=O (stereo not given) | -0.0325% [at 35.3 µM] (inactive) |
| CCCCCCOC(=O)CCC | 0.295% (inactive) |
| CCOC(=O)Cn1c(=O)sc2cccc(Cl)c21 | -0.919% (inactive) |
| CCOC(=O)Cc1cccc2ccccc12 | -0.315% (inactive) |
